# Measurements reported in the supplement of paper PMC3334620.
# In all, about 33,000 sequences were measured (“E-score (-0.5 to 0.5)”: median about -0.021, highest 2% from about 0.32 on). The list comes from a sample in which the highest values are over-represented; it also holds similar and randomly drawn sequences.
# Target: T1, Zap1 (UniProt P47043)
# T1 sequence: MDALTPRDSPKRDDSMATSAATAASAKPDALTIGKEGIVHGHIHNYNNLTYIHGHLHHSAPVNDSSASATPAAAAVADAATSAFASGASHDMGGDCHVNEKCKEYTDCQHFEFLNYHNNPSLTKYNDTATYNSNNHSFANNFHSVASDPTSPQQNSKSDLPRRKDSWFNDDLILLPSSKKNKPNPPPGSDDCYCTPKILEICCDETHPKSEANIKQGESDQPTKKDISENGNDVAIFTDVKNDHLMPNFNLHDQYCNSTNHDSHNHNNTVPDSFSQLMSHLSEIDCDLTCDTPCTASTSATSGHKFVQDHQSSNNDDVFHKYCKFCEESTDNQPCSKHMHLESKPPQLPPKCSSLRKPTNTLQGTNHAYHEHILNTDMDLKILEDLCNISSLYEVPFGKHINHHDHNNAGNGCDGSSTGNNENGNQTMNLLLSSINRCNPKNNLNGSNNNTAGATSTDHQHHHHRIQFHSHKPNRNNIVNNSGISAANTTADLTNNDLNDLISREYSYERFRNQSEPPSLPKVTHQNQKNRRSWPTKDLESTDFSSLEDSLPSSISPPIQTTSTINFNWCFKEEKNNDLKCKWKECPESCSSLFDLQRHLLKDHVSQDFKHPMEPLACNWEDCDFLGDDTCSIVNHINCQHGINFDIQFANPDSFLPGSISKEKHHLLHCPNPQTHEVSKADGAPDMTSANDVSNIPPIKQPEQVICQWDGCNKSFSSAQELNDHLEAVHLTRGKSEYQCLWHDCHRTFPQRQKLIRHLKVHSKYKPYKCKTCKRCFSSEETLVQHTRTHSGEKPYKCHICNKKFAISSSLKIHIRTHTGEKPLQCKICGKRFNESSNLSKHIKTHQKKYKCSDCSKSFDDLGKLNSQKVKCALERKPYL
# Assay: PBM E-score (8-mer binding enrichment) (E-score (-0.5 to 0.5)); higher = stronger / more preferred TF binding
# Conditions: protein concentration: 200 nM; construct: GST-full length
# Summary of the method: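 The E-score, a modified Wilcoxon-Mann-Whitney statistic, was computed by the Universal PBM Analysis Suite for every ungapped eight-base word pooled with its reverse complement. Scans behind it were normalised with masliner after bound GST-tagged yeast transcription factors were detected with fluorescent anti-GST. The proteins, at about 100-200 nM, had been applied to universal all-10-mer Agilent arrays made double-stranded by primer extension.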
row,Sequence,PBM E-score
1,CAAGGTAC,0.357
2,GTGGTTGA,0.0163
3,CATAACAA,0.179
4,CGCGATGA,0.181
5,CGTGATGA,-0.0344
6,AAAAGTCG,-0.033
7,CCCATAAC,0.355
8,AATGACGT,-0.0682
9,AAGGTTGA,0.149
10,AACCCCAA,0.377
11,TGAACCCA,0.242
12,CTTAACAC,0.0174
13,CGCGGTGA,0.144
14,ACAACCAC,0.361
15,CTGGTTAC,0.412
16,ATTCTCTC,-0.0801
17,ATAACTCC,0.128
18,AACCTAGT,0.161
19,AGTGCGAA,-0.172
20,GCTGGGGA,-0.0703
21,AGCATCTA,-0.248
22,TCCCATAA,0.182

row,Sequence,PBM E-score
1,CTTAACCC,0.387
2,AGGGTAGA,0.135
3,AAAACATA,0.0671
4,AAATACCG,0.162
5,GACCATAA,0.287
6,AGGTGACC,0.393
7,ACCCCGAT,0.197
8,CCAACCAC,0.256
9,CGGTTATA,0.405
10,AGCCTGAT,-0.177
11,GTCTTAGA,0.0182
12,AATGACCG,0.216
13,CGAGGTCA,0.357
14,AGGTTAGG,0.348
15,ACGTTAAA,0.101
16,CCGTTACA,0.061
17,CCAAGTTA,0.0627
18,CGCATACG,-0.12
19,AGGGTTGG,0.333
20,CTACCCTA,0.291
21,GACTAGAC,-0.101
22,CAGAGATC,-0.134

row,Sequence,PBM E-score
1,TAAACCGA,-0.0627
2,GCATGGAA,-0.169
3,ACAACCAA,0.267
4,AGGGTGAA,0.0968
5,ACCCCTGG,0.289
6,AGGTGACG,0.182
7,GAAATCGA,-0.0672
8,AAACCTCA,0.232
9,CAAGTGAG,-0.196
10,ATCGATTC,-0.119
11,GTATTCAA,0.123
12,AACCCCTG,0.347
13,GTAGCACA,0.017
14,AAGTTAGT,-0.0228
15,GGCTCAAA,-0.176
16,TACCCTCA,0.312
17,GCGCATGA,-0.185
18,AAAGGTCA,0.449
19,CGGTTAAC,0.232
20,CCCCCTCG,-0.135
21,CTAGGTAC,0.115
22,ACACTGGC,-0.0599

row,Sequence,PBM E-score
1,CTGGGTTA,0.369
2,GTGACCAA,0.305
3,GAGTAAGC,-0.221
4,ATGGTTCA,0.119
5,CCTCTAAG,0.139
6,AATCAGTC,-0.107
7,CGTAATCA,0.196
8,ACCCTTGG,0.365
9,CGGGTATC,0.252
10,CCCCTACG,-0.117
11,GGGTTTAC,0.316
12,AACCCCTA,0.389
13,AAGTATGT,-0.00136
14,GAGTCACC,0.0467
15,AACCAACA,0.254
16,ACATACCC,0.347
17,ACGGTTGC,0.117
18,TGTGTTAA,0.0894
19,AACCGCGT,0.227
20,CTAGCGAA,-0.221
21,AAATAACC,0.42
22,CAGGTTCC,0.0995

row,Sequence,PBM E-score
1,ACTACCCT,0.445
2,CCGAGACC,0.197
3,CCCCACCC,0.357
4,CGTTAGTA,0.0365
5,ACGCGATC,-0.143
6,GACCCATA,0.259
7,ACAAACTG,-0.16
8,AAAACCCT,0.362
9,CCCCACCG,0.163
10,AGGGGTCG,0.0682
11,GTAAATCA,0.207
12,CAGGGTTC,0.214
13,ACCTTAAA,0.247
14,GCAGCCCC,-0.0536
15,CAACCGCA,0.106
16,GGTCATAC,0.313
17,CACCTTAG,0.245
18,ATTCTCTG,-0.159
19,ATAAAGCA,-0.0384
20,CTAATGGC,0.134
21,ACAGGTTC,-0.12
22,GCCACCTA,-0.103
